# Experimental data: PubChem BioAssay
# Biological target: Fibroblast growth factor 2 (Homo sapiens) (UniProt P09038)
# Experiment: FGF2 binders on small-molecule microarrays, primary screen, biochemical, small-molecule microarray, 635/667 nm fluorescence (AID 1133)
# Settings: small-molecule microarray binding, FGF2, fluorescence 635/667; higher = more signal
# Chain of Fibroblast growth factor 2 (Homo sapiens) (P09038 whole entry, looked up): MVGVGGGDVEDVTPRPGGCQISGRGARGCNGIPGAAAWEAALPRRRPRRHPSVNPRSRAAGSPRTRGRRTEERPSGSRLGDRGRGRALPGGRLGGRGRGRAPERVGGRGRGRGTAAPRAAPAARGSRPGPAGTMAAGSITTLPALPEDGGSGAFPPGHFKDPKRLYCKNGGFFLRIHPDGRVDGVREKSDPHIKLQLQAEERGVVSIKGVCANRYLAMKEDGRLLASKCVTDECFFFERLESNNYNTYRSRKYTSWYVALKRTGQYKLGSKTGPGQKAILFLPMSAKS
row,Structure (SMILES),composite z-score
1,COc1cc(CO)ccc1OC(C)=O,0.502
2,COc1ccc(C#Cc2ccc3c(c2)[C@]2(C(=O)N3)[C@H](c3ccc(O)cc3)N3[C@H](c4ccccc4)[C@H](c4ccccc4)OC(=O)[C@H]3[C@@H]2C(=O)N2CCCCCCC2)cc1,1.02
3,CN1C=C(C(=O)OCCS(C)(=O)=O)C(C(=O)OCCS(C)(=O)=O)=CC(CCCO)=CC1C1CC1 (stereo unspecified),-0.275
4,COCCOC(=O)N1C(=O)[C@@]2(c3cc(C#CCC(C(=O)OC)C(=O)OC)ccc31)[C@H](c1ccc(O)cc1)N1[C@H](c3ccccc3)[C@H](c3ccccc3)OC(=O)[C@H]1[C@@H]2C(N)=O,1.33
5,COc1ccc(NN2C(C(O)c3ccc(OC)c(OCc4ccccc4)c3)C=CC3C(=O)N(C4CCCCC4)C(=O)C32)cc1 (stereo unspecified),0.0862
6,CC(C)N1CC=CC23O[C@@H]4C=CCOC(=O)[C@@H]4[C@H]2C(=O)N(CCO)[C@@H]3C1=O (stereo partly specified),-1.33
7,O=C1c2ccccc2[C@@]2(Cc3ccccc3N(Cc3ccccc3)C2=O)[C@H](c2ccc(CO)cc2)N1C1CCCCC1,0.736
8,CO[C@H]1O[C@H](CO)[C@@H](OC(=O)Nc2ccc3c(c2)OCO3)[C@H](OC(=O)Nc2ccccc2)[C@H]1OC(=O)Nc1ccccc1,0.924
9,CC(C)C[C@@H]1NC(=O)[C@@H]2C[C@H](C(=O)NCCCCCC[N+](C)(C)C)[C@H](c3ccc(O)cc3)N2C1=O,0.998
10,N#Cc1ccc(NN2C(C(O)C3CCCCC3)C=CC3C(=O)N(c4ccccc4)C(=O)C32)cc1 (stereo unspecified),-0.252
11,O=c1oc(-c2ccccc2)nc2cc(Br)ccc12,0.671
